Data on 36 compounds can be found in PubChem BioAssay (EPA / NIEHS).

Where a structure was tested more than once in an assay, its records may differ in their call. The source made the active and inactive calls. Rule for the calls: active = hit-call score of the fitted dose curve at least 0.9, where 1 is the maximum; inactive = score below 0.9.

Read-out in the assay: Matrix Metallopeptidase 3 (MMP3), MMP3 (gene 4314)
As to the kind of experiment: BSK_BF4T_MMP3: BioMAP Diversity Plus: BF4T Assay for Matrix Metallopeptidase 3 (MMP3) Biomarker Activity (AID 2284271). The conditions noted are these: primary human bronchial epithelial cells with fibroblasts. Here is the method: BSK_BF4T is a cell-based, multiplexed-readout assay that uses bronchial epithelial cells and dermal fibroblasts, a human vascular primary cell, with measurements taken at 24 hours after chemical dosing in a microplate: 96-well plate.BSK_BF4T_MMP3 is an assay component measured in the BSK_BF4T assay. It measures MMP-3 antibody related to regulation of gene expression using ELISA technology.Data from the assay component BSK_BF4T_MMP3 was analyzed at the endpoint, BSK_BF4T_MMP3, in the positive analysis fitting direction relative to DMSO as the negative control and baseline of activity. Using a type of binding reporter, gain or loss-of-signal activity can be used to understand protein changes. To generalize the intended target to other relatable targets, this assay endpoint is annotated to the 'protease' intended target family, where the subfamily is 'matrix metalloproteinase'.
The levels of cell surface (or secreted, indicated by the prefix "s") biomarker endpoints were measured by ELISA. Overt cytotoxicity to cells in confluent adherent cultures (all systems other than the BT system) was assessed by measuring total protein levels using sulforhodamine B (SRB) staining in parallel cultures at the time of biomarker measurements, indicated as SRB endpoints. For proliferation assays for adherent cell types, individual cell types are cultured at sub-confluence and relative cell numbers quantified by SRB staining at time points optimized for each system (48 h: 3C and CASM3C systems; 72 h: BT and HDF3CGF systems; 96 h: SAg system). SRB was performed by staining cells with 0.1% SRB after fixation with 10% TCA and reading wells at 560 nm.Viability and proliferation of PBMC (T cells) was quantified by Alamar Blue reduction for the SAg and BT systems. For PBMC viability (referred to as PBMC Cytotoxicity within the assay endpoint names), cells were plated (75,000/well in a 96-well plate) and then chemical samples added for 1 h before addition of activators, SEB and TSST-1 (20 ng/mL final concentration each). Cells were incubated for 90 h. Then, Alamar Blue (20 uL/well) (Invitrogen, Cat DAL1100) was added for 6 h, and the plates were read with a fluorescence microplate reader at 546/580 nm (excitation/emission). For PBMC proliferation, cells were plated and activated as above but incubated for only 16 h prior to addition of Alamar Blue. Plates were read after 6 h.
Turning to `NC(O)(C(F)(F)F)C(F)(F)F`, the result was inactive. Still for that read-out and setting: the value for `OCC(F)(F)C(F)(F)C(F)(F)C(F)(F)C(F)(F)C(F)(F)CO` was “inactive”; that for `O=C(Cl)C(F)(F)C(F)(F)C(F)(F)C(F)(F)C(F)(F)C(F)(F)F` was “inactive”; that for `O=C(O)C(F)(F)C(F)(F)C(F)(F)OC(F)(F)F` was “inactive”. The same measure, in the same setting: the value for `O=C(Cl)C(F)(F)C(F)(F)C(F)(F)C(F)(F)C(F)(F)C(F)(F)C(F)(F)F` was “inactive”; that for `O=S(=O)(OCC(F)(F)F)C(F)(F)C(F)(F)C(F)(F)C(F)(F)F` was “inactive”. The AC50 is the midpoint of the concentration-response curve, whichever way the signal moves. With `OCC(F)(F)C(F)(F)C(F)(F)C(F)(F)C(F)(F)C(F)(F)C(F)(F)C(F)(F)CO`, the AC50 was 19.3 µM (active) and the result was inactive.

On to `FC(F)(F)C(F)(F)C(F)(F)CC1CO1` (stereo not given), for which the result was inactive. With `O=S(=O)(Cl)C(F)(F)C(F)(F)C(F)(F)C(F)(F)C(F)(F)C(F)(F)C(F)(F)C(F)(F)F`, the result was inactive. Same read-out and setting: the value for `C[Si](Cl)(Cl)CCC(F)(F)C(F)(F)C(F)(F)C(F)(F)C(F)(F)C(F)(F)F` was “inactive”; that for `O=C(O)C(F)(F)C(F)(F)C(F)(F)C(=O)O` was “inactive”; that for `O=C(O)CCC(F)(F)C(F)(F)C(F)(F)C(F)(F)C(F)(F)C(F)(F)C(F)(F)F` was “inactive”. On to `OCC(O)CC(F)(F)C(F)(F)C(F)(F)C(F)(F)C(F)(F)C(F)(F)C(F)(F)C(F)(F)F` (stereo not given), for which the outcome was inactive. On to `NS(=O)(=O)C(F)(F)C(F)(F)C(F)(F)C(F)(F)C(F)(F)C(F)(F)F`, for which the AC50 was 49.5 µM (active) and the outcome was inactive. For `CCN(CCO)S(=O)(=O)C(F)(F)C(F)(F)C(F)(F)C(F)(F)C(F)(F)C(F)(F)C(F)(F)C(F)(F)F` the same measures were 24 µM (active) and “inactive”. In the case of `CCOC(=O)CC(=O)C(F)(F)C(F)(F)F`, the result was inactive. Same read-out and setting: the value for `FC(F)(F)C(F)(F)C(F)(F)C(F)(F)C(F)(F)C(F)(F)C(F)(F)CCI` was “inactive”; that for `C=CC(=O)OCC(F)(F)C(F)(F)C(F)(F)COC(=O)C=C` was “inactive”. In the case of `CO[Si](C)(CCC(F)(F)C(F)(F)C(F)(F)C(F)(F)C(F)(F)C(F)(F)F)OC`, the result was inactive. On the same count and under the same terms, the value for `O=C(O)CCC(F)(F)C(F)(F)C(F)(F)F` was “inactive”; that for `NC(=O)C(F)(F)C(F)(F)C(F)(F)C(F)(F)C(N)=O` was “inactive”; that for `NCC(F)(F)C(F)(F)C(F)(F)C(F)(F)C(F)(F)C(F)(F)C(F)(F)C(F)(F)F` was “inactive”.

Turning to `C=CC(=O)OCCC(F)(F)C(F)(F)C(F)(F)C(F)(F)F`, the result was inactive.

`OCCCCC(F)(F)C(F)(F)C(F)(F)C(F)(F)F`: the outcome was inactive. The same measure, in the same setting: to `O=C(F)C1(F)C(F)(F)C(F)(F)C(F)(F)C(F)(F)C1(F)F` belongs “inactive”. `FC(F)(F)C(F)(F)C(F)(F)C(F)(F)C(F)(F)C(F)(F)CC[Si](Cl)(Cl)Cl`: the outcome was inactive and the AC50 was 0.211 µM (active).

For `NC(=O)C(F)(F)C(F)(F)C(F)(F)C(F)(F)C(F)(F)C(F)(F)C(F)(F)F`, the outcome was inactive.

Take `O=C(O)C(F)(F)C(F)(F)C(F)(F)C(F)(F)C(F)(F)C(F)(F)C(F)F`: the result was inactive. Same read-out and setting: to `COC(F)(C(F)F)C(F)(F)F` (stereo not given) belongs “inactive”; to `OC(O)C(F)(F)C(F)(F)F`, “inactive”; to `C=CC(=O)OCC(F)(F)C(F)(F)C(F)(F)C(F)(F)C(F)(F)C(F)(F)C(F)(F)C(F)F`, “inactive”.

Take `OCC(F)(F)C(F)(F)C(F)(F)CO`: the result was inactive. With `NCC(F)(F)C(F)(F)C(F)(F)C(F)(F)C(F)(F)C(F)(F)F`, the result was inactive. Turning to `O=C(O)C(F)(F)OC(F)(F)C(F)(F)OC(F)(F)C(F)(F)OC(F)(F)F`, the result was inactive. For `CN(C(=O)C(F)(F)C(F)(F)C(F)(F)F)[Si](C)(C)C`, the result was inactive. On the same count and under the same terms, to `NC(=O)C(F)(F)C(F)(F)C(F)(F)C(F)F` belongs “inactive”.
